The results in this text go back to PubChem BioAssay (EPA / NIEHS).

“And” between values parts separate entries of the source, which are not always exact repeats. Equal values may be shown once. Where a structure was tested more than once in an assay, its records may differ in their call. The source made the active and inactive calls. How the source made its calls: active means hit-call score of the fitted dose curve at least 0.9, where 1 is the maximum; inactive means score below 0.9.

The target of assay [1] is Nuclear respiratory factor 1 (Homo sapiens) (UniProt Q16656). As to the kind of experiment: ATG_NRF1_CIS: Attagene CIS-FACTORIAL HepG2 Assay for human Nuclear Respiratory Factor 1 (NRF1) Orphan Gene (AID 2282987). As to conditions: HepG2 NRF1 cis-element reporter, Attagene multiplex; actives raise or lower the signal. The method in brief:
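Transcriptional reporter readout, one component of a 52-endpoint multiplexed HepG2 panel. Exposure 24 h; mRNA detected via RT-PCR and fluorescent capillary electrophoresis; fitting in both directions against DMSO.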

Assay [2] in a line: ATG_NFI_CIS: Attagene CIS-FACTORIAL HepG2 Assay for human Nuclear Factor I (NFI) (AID 2282989). Particulars: HepG2 cis-regulatory reporter, NFI response element transcription; actives raise or lower the signal. In a few lines: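 Cells: human liver HepG2, transiently transfected with promoter-regulated reporter transcription units. Exposure 24 h. Detection: fluorescent RT-PCR products separated by capillary electrophoresis, normalised to DMSO negative control.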

Assay [3] addresses Myc proto-oncogene protein (Homo sapiens) (UniProt P01106). As to the kind of experiment: ATG_Myc_CIS: Attagene CIS-FACTORIAL HepG2 Assay for human Myelocytomatosis (Myc) Proto-Oncogene Transcription Factor (AID 2282990). Particulars: HepG2, Attagene cis-reporter transcription factor activity; actives raise or lower the signal. In a few lines:
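Multiplexed cis-reporter transcription in HepG2 cells after 24 h chemical treatment. Reporter mRNA measured by RT-PCR and capillary electrophoresis fluorescence; activity fitted bidirectionally against DMSO control.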

A short description of assay [4]: ATG_NF_kB_CIS: Attagene CIS-FACTORIAL HepG2 Assay for human Nuclear Factor Kappa B (NF-kB) (AID 2282991). Particulars: HepG2 Attagene cis-factorial NF-kB reporter mRNA; actives raise or lower the signal. The method in brief:
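HepG2, transient multi-reporter transfection, cis promoter elements (endogenous TFs). 24 h exposure. Total RNA → RT → PCR → 6-FAM label → HpaI → CE. Gain/loss vs DMSO.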

Assay [5] is described as follows: ATG_NRF2_ARE_CIS: Attagene CIS-FACTORIAL HepG2 Assay for human Nuclear Factor Erythroid 2 Related Factor 2 (NFR2) response to Antioxidant Response Elements (ARE) (AID 2282992). Particulars: HepG2 Attagene ARE/NRF2 reporter, transcription factor activity; actives raise or lower the signal. The method in brief: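 Transient MRTU transfection of HepG2; 24 h compound exposure; TriZol RNA, RT with oligo(dT), PCR, 6-FAM primer extension, HpaI cut, CE. Bidirectional fit vs DMSO.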

A short description of assay [6]: ATG_Oct_MLP_CIS: Attagene CIS-FACTORIAL HepG2 Assay for human Octamer-Binding Transcription Factor (Oct) (AID 2282993). Particulars: HepG2 Attagene cis-factorial Oct reporter, mRNA; actives raise or lower the signal. The method in brief: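 HepG2, transient MRTU transfection, cis promoter elements; 24 h dosing; RT-PCR/CE fluorescence read-out of reporter mRNA; fit both directions vs DMSO.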

In assay [7] the target is Cellular tumor antigen p53 (Homo sapiens) (UniProt P04637). Briefly: ATG_p53_CIS: Attagene CIS-FACTORIAL HepG2 Assay for human p53 Transcription Factor (AID 2282994). Particulars: HepG2 p53 cis-element reporter, Attagene mRNA; actives raise or lower the signal. In a few lines:
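HepG2, transient MRTU transfection (cis promoter elements, endogenous TFs); 24 h dosing; RNA isolation, RT-PCR, 6-FAM primer extension, HpaI digest, CE fluorescence; bidirectional fit vs DMSO.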

The nature of assay [8]: BSK_3C_TissueFactor: BioMAP Diversity Plus: 3C Assay for Tissue Factor Biomarker Activity (AID 2282997). As to conditions: BioMAP 3C HUVEC, tissue factor biomarker readout; actives raise or lower the signal. In a few lines: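 Endothelial monolayers (human umbilical vein, primary) are dosed, incubated 24 h, and assayed for Tissue Factor by ELISA; DMSO serves as negative control for bidirectional fitting.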

Assay [9] is described as follows: BSK_3C_uPAR: BioMAP Diversity Plus: 3C Assay for Urokinase-type plasminogen activator receptor (uPAR) Biomarker Activity (AID 2282998). As to conditions: BioMAP 3C HUVEC, uPAR biomarker ELISA; actives raise or lower the signal. In a few lines: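 A multiplexed primary-cell system built on human umbilical vein endothelium was used, with chemical present for 24 h before reading. Cell-surface uPAR was detected by ELISA; signal change in either direction counted against DMSO.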

A short description of assay [10]: BSK_3C_VCAM1: BioMAP Diversity Plus: 3C Assay for Vascular cell adhesion molecule 1 (VCAM1) Biomarker Activity (AID 2282999). Particulars: BioMAP 3C HUVEC, VCAM1 ELISA, cytokine-stimulated; actives raise or lower the signal. In a few lines:
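Human umbilical vein endothelial cells were dosed with compound for 24 h, after which cell-surface VCAM-1 was quantified by ELISA. Bidirectional curve fitting used DMSO as negative control and activity baseline.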
(In an ELISA, binding on a coated surface is turned into a signal by an enzyme label.)

By AC50 is commonly meant the concentration giving half of the maximal activity seen.

Sequence of Nuclear respiratory factor 1 (Homo sapiens) (Q16656 whole entry, looked up): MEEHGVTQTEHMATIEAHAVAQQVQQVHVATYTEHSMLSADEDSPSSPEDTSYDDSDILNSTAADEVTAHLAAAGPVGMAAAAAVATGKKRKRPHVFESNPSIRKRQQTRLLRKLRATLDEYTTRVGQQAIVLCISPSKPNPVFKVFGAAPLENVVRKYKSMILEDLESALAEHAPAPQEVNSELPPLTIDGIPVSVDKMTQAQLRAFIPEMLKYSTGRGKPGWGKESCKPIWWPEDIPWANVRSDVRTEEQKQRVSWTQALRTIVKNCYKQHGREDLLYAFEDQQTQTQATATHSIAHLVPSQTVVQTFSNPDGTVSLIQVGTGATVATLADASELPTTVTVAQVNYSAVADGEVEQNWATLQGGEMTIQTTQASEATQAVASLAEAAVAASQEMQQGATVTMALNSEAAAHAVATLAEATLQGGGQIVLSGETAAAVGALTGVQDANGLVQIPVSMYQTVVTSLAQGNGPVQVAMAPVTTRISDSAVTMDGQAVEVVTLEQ
Sequence of Cellular tumor antigen p53 (Homo sapiens) (P04637 whole entry, looked up): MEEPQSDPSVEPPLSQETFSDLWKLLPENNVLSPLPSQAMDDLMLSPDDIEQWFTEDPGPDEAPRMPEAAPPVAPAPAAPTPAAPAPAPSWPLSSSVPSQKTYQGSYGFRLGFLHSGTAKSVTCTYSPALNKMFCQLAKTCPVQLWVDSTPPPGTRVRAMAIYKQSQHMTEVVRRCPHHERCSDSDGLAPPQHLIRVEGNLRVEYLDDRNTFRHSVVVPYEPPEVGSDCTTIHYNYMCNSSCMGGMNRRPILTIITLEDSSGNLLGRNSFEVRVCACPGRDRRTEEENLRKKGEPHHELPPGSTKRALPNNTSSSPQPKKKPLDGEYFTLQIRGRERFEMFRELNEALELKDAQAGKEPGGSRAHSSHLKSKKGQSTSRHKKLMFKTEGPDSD
Sequence of Myc proto-oncogene protein (Homo sapiens) (P01106 whole entry, looked up): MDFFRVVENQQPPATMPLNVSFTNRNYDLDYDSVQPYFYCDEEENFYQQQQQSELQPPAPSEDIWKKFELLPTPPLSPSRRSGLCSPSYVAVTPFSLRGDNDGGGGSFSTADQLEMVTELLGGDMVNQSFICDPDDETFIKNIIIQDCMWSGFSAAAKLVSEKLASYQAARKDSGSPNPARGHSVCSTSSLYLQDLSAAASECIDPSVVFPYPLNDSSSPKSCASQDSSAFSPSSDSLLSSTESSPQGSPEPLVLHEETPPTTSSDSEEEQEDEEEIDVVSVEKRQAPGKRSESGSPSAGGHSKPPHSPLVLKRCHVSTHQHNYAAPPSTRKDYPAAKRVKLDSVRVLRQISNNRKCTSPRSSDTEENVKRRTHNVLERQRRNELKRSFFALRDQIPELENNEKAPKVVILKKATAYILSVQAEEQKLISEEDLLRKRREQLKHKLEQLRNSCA

With `FC1CC(F)(F)C(F)(F)C1(F)F` (stereo unspecified), the outcome in assay [1], in assay [2], in assay [3], in assay [4], in assay [5] and in [6] was inactive. The outcome in assay [7], in assay [8], in assay [9] and in assay [10] was inactive.
Turning to `O=S(=O)(O)C(F)(F)C(F)(F)C(F)(F)C(F)(F)C(F)(F)C(F)(F)C(F)(F)F`, the outcome in assay [1], in assay [2], in assay [3], in assay [4], in [6] and in assay [7] was inactive. Also, the result in assay [8], in assay [9] and in [10] was inactive. Moreover, the concentration at half-maximal activity (AC50) in assay [5] was 42.6 µM (active) and 30.3 µM (active).
Consider `FC(F)(F)C(F)(F)C(F)(F)C(F)(F)C(F)(F)CCI`, for which the result in assay [1], in [2], in [3], in assay [4], in assay [6] and in assay [7] was inactive. Further, the outcome in assay [8], in assay [9] and in [10] was inactive. Further, the AC50 in assay [5] is 88.9 µM (active).
As to `CCCCCCS`, the outcome in [1], in [2], in assay [3], in assay [4], in [5] and in [6] was inactive. Further, in [7], the result was inactive.
Consider `OCC(F)(F)C(F)(F)C(F)(F)F`, for which the compound was called inactive in assay [1], in [2], in assay [3], in assay [4], in [5] and in [6]. The result in assay [7], in assay [8], in [9] and in [10] was inactive.
Consider `O=C(O)C(F)(F)C(F)(F)C(F)(F)C(F)(F)F`, for which the compound was called inactive in assay [1], in [2], in assay [3], in assay [4], in assay [5] and in assay [6]. Besides, the compound was classed as inactive in [7], in assay [8], in assay [9] and in [10].
As to `O=C(O)C(F)(F)C(F)(F)F`, the compound was classed as inactive in [1], in [2], in assay [3], in assay [4], in assay [5] and in assay [6]. In addition, the compound was called inactive in assay [7], in assay [8], in assay [9] and in assay [10].
For the compound `FC(F)(F)C(F)(F)C(F)(F)C(F)(F)C(F)(F)C(F)(F)C(F)(F)I`, the compound was called inactive in assay [1], in assay [2], in [3], in assay [4], in assay [5] and in assay [6]. Also, the compound was called inactive in assay [7], in assay [8], in assay [9] and in assay [10].
For the compound `OCCCC(F)(F)C(F)(F)C(F)(F)F`, the compound was classed as inactive in assay [1], in [2], in assay [3], in [4], in assay [5] and in assay [6]. Besides, the result in assay [7], in [8], in [9] and in assay [10] was inactive.
Take `CC/C=C\CCOC(=O)c1ccccc1`: the compound was called inactive in [1], in [2], in [3], in [4], in assay [5] and in assay [6]. For the same compound, the compound was called inactive in assay [7].
With `O=C(O)C(F)(OC(F)(F)C(F)(OC(F)(F)C(F)(OC(F)(F)C(F)(F)C(F)(F)F)C(F)(F)F)C(F)(F)F)C(F)(F)F` (stereo unspecified), the compound was classed as inactive in assay [1], in assay [2], in [3], in assay [4], in assay [5] and in [6]. For the same compound, the call in assay [7], in assay [8], in [9] and in assay [10] was inactive.
In the case of `CC(C)(C)C(=O)CC(=O)C(F)(F)C(F)(F)C(F)(F)F`, the call in assay [1], in [2], in assay [3], in assay [4], in assay [5] and in [6] was inactive. Besides, the outcome in [7], in [8], in assay [9] and in assay [10] was inactive.
Regarding `CCN(CC)c1ccc2c(C)cc(=O)oc2c1`, the compound was called inactive in [1], in [2], in [3], in [4], in assay [6] and in assay [7]. The outcome in [9] and in [10] was inactive. Also, the results for the AC50 in assay [5] and in assay [8] were 59.3 µM (active) and 20 µM (active), respectively.
`c1ccc(B(c2ccccc2)c2ccccc2)cc1`: the compound was classed as inactive in assay [1], in assay [3], in assay [4] and in assay [7]. For the same compound, the AC50 is 26.7 µM (active) in [2], 33.9 µM (active) in assay [5] and 43.3 µM (active) in [6].
Take `O=C(O)C(F)(F)C(F)(F)C(F)(F)C(F)(F)C(F)(F)C(F)(F)C(F)(F)C(F)(F)C(F)(F)C(F)(F)C(F)(F)C(F)(F)F`: the compound was classed as inactive in assay [1], in assay [2], in [3], in assay [4], in assay [5] and in assay [6]. The result in assay [8], in [9] and in assay [10] was inactive. In addition, in [7], the AC50 is 143 µM (active).
Take `COC(OC(C)=O)c1ccccc1` (stereo unspecified): the call in assay [1], in [2], in [3], in assay [4], in assay [5] and in assay [6] was inactive. The call in [7] was inactive.
On to `CCO[Si](CCC(F)(F)C(F)(F)C(F)(F)C(F)(F)C(F)(F)C(F)(F)F)(OCC)OCC`, for which the outcome in assay [1], in assay [2], in assay [3], in assay [4], in [5] and in assay [6] was inactive. Also, the compound was classed as inactive in [7], in [8], in assay [9] and in [10].
Consider `[Co]`, for which the compound was called inactive in assay [1], in assay [2], in assay [3], in assay [4], in assay [5] and in assay [6]. The compound was classed as inactive in assay [7].
With `OCCCC(F)(F)C(F)(F)C(F)(F)C(F)(F)C(F)(F)C(F)(F)C(F)(F)F`, the AC50 in [1] is 126 µM (active); in assay [2], 71.1 µM (active) and 267 µM (active); in assay [3] it was 79.9 µM (active); in assay [5], 67.1 µM (active) and 133 µM (active); in assay [6] it was 50 µM (active) and 245 µM (active); in assay [8] it was 54.8 µM (active) and 21.6 µM (active). The AC50 in assay [9] is 44.8 µM (active) and 43.5 µM (active); in [10] it was 24.3 µM (active) and 20.5 µM (active). In addition, the outcome in [1], in assay [3] and in assay [7] was inactive.
For the compound `O[Si](c1ccccc1)(c1ccccc1)c1ccccc1`, the AC50 is 100 µM (active) in [1], 100 µM (active) in assay [2], 31.1 µM (active) in assay [5] and 32.9 µM (active) in assay [9]. In addition, the compound was called inactive in assay [3], in assay [4], in assay [6], in assay [7], in assay [8] and in assay [10].
With `O=S(=O)(OCC(F)F)C(F)(F)F`, the compound was classed as inactive in assay [1], in assay [2], in assay [3], in [4], in assay [5] and in assay [6]. Also, the compound was called inactive in assay [7], in [8], in assay [9] and in assay [10].
